# Assay results: PubChem BioAssay AID504832 (National Center for Advancing Translational Sciences (NCATS), 2011)
# The whole screen tested about 310,000 compounds, of which about 18,000 (5.8%) were called active. Not shown: some 22% with an inconclusive outcome. This is one part of a sample in which actives are shown more often than they occur. Calls come from the whole dose curve; as a rule, active = well fitted inhibition curve with a large enough effect; inconclusive = small, poorly fitted or top-dose-only effect, or another doubt; inactive = no such curve, though single readings can be large or run the other way.
# Assay: Primary qHTS for delayed death inhibitors of the malarial parasite plastid, 48 hour incubation
# Conditions: P. falciparum luciferase growth in erythrocytes; series mostly up to 28.7 µM; activity change, negative = inhibition: at the top concentration
# Method in brief: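 In quantitative HTS format, infected erythrocytes bearing luciferase-reporter parasites were treated for a single generation at 37 C. Luminescence after adding detection reagent served as the growth measure.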
# % is set by controls: 0 for no effect and ±100 for the full control effect; potency is the fitted concentration of half-maximal effect.
Compound,"activity change, negative = inhibition",Potency
CCCc1cc(=O)oc2c(C)c(O)c(CN3CCCCC3)cc12,,1.65 µM (active)
Cc1nc(NC(=O)c2cccc(Cl)c2)sc1-c1csc(Nc2cccc(Cl)c2)n1,,8.28 µM (active)
Cc1nnc(SCC(=O)NCCOc2ccc(Cl)cc2)n1-c1ccccc1,-17.2% (inactive),
COc1ccc2c(c1)C(SCC(=O)NCc1ccccc1)CC(C)(C)O2 (stereo not drawn),-9.16% (inactive),
COc1ccc(S(=O)(=O)N(CC(=O)N/N=C/c2ccc(C(=O)O)cc2)Cc2ccccc2)cc1OC,-7.28% (inactive),
COc1cc2c(cc1O)[C@H](Cc1ccc(Oc3cc(C[C@@H]4NCCc5cc(OC)c(O)cc54)ccc3O)cc1)NCC2,,0.738 µM (active)
COCCCn1c(SCC(=O)NC2CCCC2)nnc1-c1ccccc1,0.923% (inactive),
Cc1cc(Nc2ccc(N3CCOCC3)cc2)c2cccc(C)c2n1,,4.15 µM (active)
CCSc1nnc(SCC(=O)NNC(=O)c2ccccc2F)s1,17.2% (inactive),
CCOC(=O)N1CCN(S(=O)(=O)N2CCCC(C(=O)NCCCN3CCC(C)CC3)C2)CC1 (stereo not drawn),2.94% (inactive),
CC(OC(=O)c1ccc(-n2cnnn2)cc1)C(=O)NCc1ccccc1 (stereo not drawn),-13.8% (inactive),
Cc1cc(O)c(C2(O)C(=O)Nc3ccccc32)cc1C (stereo not drawn),-8.28% (inactive),
COc1ccc(N2CCC(CNC(=S)Nc3c(C)cccc3C)C2)cc1 (stereo not drawn),,11.7 µM (active)
Cc1noc(C)c1C(=O)NCCc1ccc(S(N)(=O)=O)cc1,-3.59% (inactive),
CCC(=O)Nc1ccc2c(c1)nc(CCN1CCN(C)CC1)n2C,8.09% (inactive),
CC(C)(C)c1ccc(S(=O)(=O)N2CCN(C(=O)c3ccc4c(c3)C(=O)N(Cc3ccncc3)C4=O)CC2)cc1,-2.86% (inactive),
O=C(CCc1ccccc1)NCc1cccnc1,1.54% (inactive),
CCOc1ccc(C(O)Cc2nc3ccccc3n2C)cc1 (stereo not drawn),48.9% (inactive),
COc1ccc(/C=C/C(=O)c2ccc(NS(=O)(=O)c3ccc(C)cc3)cc2)cc1O,,14.7 µM (active)
Cc1ccc(S(=O)(=O)N[C@@H](Cc2ccccc2)C(=O)N2CCC(C(=O)N[C@H](C(=O)O)C(C)O)CC2)cc1 (stereo partly drawn),18.2% (inactive),
CC(OC(=O)c1ccc(S(=O)(=O)N2CCOCC2)cc1)c1ccccc1 (stereo not drawn),-3.14% (inactive),
CN(C(=O)COC(=O)c1nc(Cl)ccc1Cl)C1CCS(=O)(=O)C1 (stereo not drawn),2.04% (inactive),
CCC(C)(C)n1nnnc1C(c1ccccc1OC)N1CCSCC1 (stereo not drawn),,11.7 µM (active)

Compound,"activity change, negative = inhibition",Potency
O=C1C=C(c2cccc(Cl)c2O)C[C@@H](c2ccc(F)cc2)C1,,2.08 µM (active)
CCc1ccccc1NC(=O)/C(=C/c1ccccc1)c1ccccc1,,5.22 µM (active)
Cc1cc(N2C(=O)C(O)=C(C(=O)c3ccc(C)o3)C2c2ccc(OCc3ccccc3)cc2)no1 (stereo not drawn),5.29% (inactive),
C=CCc1ccccc1OCC(O)CN1CCN(CCO)CC1 (stereo not drawn),-12.8% (inactive),
COc1ccc(Nc2ncnc3sc(-c4ccccc4)cc23)c(OC)c1,-11% (inactive),
O=c1c2ccccc2cnn1Cc1n[nH]c(=S)n1-c1ccccc1F,8.03% (inactive),
O=c1c2cc([N+](=O)[O-])ccc2nc2n1CCC2,-0.017% (inactive),
O=C1C=C(c2cc(C(F)(F)F)cc(C(F)(F)F)c2)C[C@@H](c2ccc3c(c2)OCO3)C1,,8.28 µM (active)
COc1cccc(N(Cc2nnc3n2CCCCC3)C(=O)Nc2ccccc2F)c1,6.97% (inactive),
O=C(Nc1ccccc1N1CCOCC1)c1ccncc1,-23.9% (inactive),
Cc1cc(OC(=O)c2ccc(OC(C)C)cc2)c([N+](=O)[O-])c(=O)[nH]1,-10.1% (inactive),
COc1cccc(C(=O)NNC(=O)c2cccc(F)c2)c1,106% (inactive),
O=C(CN1CCN(C(=O)C2CCCO2)CC1)Nc1c(Cl)cccc1Cl (stereo not drawn),0.239% (inactive),
O=C(OCC(=O)N1CCN(C(=O)c2ccco2)CC1)c1cccc(O)c1,-3.72% (inactive),
CC(C)[C@@H](NC(=O)OC(C)(C)C)C(=O)NCC1CCC(C(=O)N[C@@H](Cc2ccccc2)C(=O)O)CC1 (stereo partly drawn),-7.46% (inactive),
CC1Cc2nc(SCC(=O)Nc3ccccc3F)n(C)c(=O)c2S1 (stereo not drawn),,7.38 µM (active)
Cc1ccc(C(=O)NC2CCN(C(=O)Nc3ccccc3Cl)CC2)cc1,-7.87% (inactive),
Cc1ccn2c(=O)c(NC(=O)c3cccc4ccccc34)c(C)nc2c1,9.29% (inactive),
CCN(CC)CCNC(=O)c1ccc(NC(=O)c2cc(-c3ccncc3)nc3ccccc23)cc1,,0.828 µM (active)
O=C(NCCCN1CCCCC1)C1CC(=O)N(CCc2ccccc2)C1 (stereo not drawn),28% (inactive),
CNS(=O)(=O)c1ccc(NC(=O)C2CC(=O)N(c3ccc(Cl)cc3)C2)cc1 (stereo not drawn),-7.43% (inactive),
Cn1c(=O)[nH]c(=O)c2c1nc(N1CCCCCC1)n2CC(=O)c1ccccc1,8.78% (inactive),
C=CCOc1ccc(/C=C/C(=O)OCC(=O)NC2CCCCCC2)cc1,26.8% (inactive),

Compound,"activity change, negative = inhibition",Potency
CN(Cc1ccccc1)S(=O)(=O)c1nnc(NC(=O)c2ccccc2F)s1,0.694% (inactive),
COc1ccc(/C=C/C(=O)c2ccc(OC)cc2O)cc1,34.8% (inactive),
COc1ccc(N2CCN(C(=O)CNC(=O)c3ccc(Br)o3)CC2)cc1,-1.91% (inactive),
Cc1ccc2[nH]cc(CCNC(=O)C3CCCCC3)c2c1,-6.91% (inactive),
Cn1c(=O)n(C)c2cc(C(=O)Nc3ccc(Br)cc3)ccc21,-47.9% (inactive),
CCc1cccc(NC(=O)CCC(=O)O)c1,2.01% (inactive),
Cc1ccc(O)c(NC(=O)COc2cc(C)ccc2C)c1,,2.94 µM (active)
COCCNC(=O)c1onc(CSc2cccc(C)c2)c1C(=O)O,33.9% (inactive),
COc1ccc(-c2csc(NC(=O)COC(=O)Cc3ccc(Cl)cc3Cl)n2)cc1,184% (inactive),
CCCCn1c(N)c(N(CCC(C)C)C(=O)CC2OC(=O)c3ccccc32)c(=O)[nH]c1=O (stereo not drawn),,8.28 µM (active)
O=C(Nc1ccc(S(=O)(=O)Nc2ncccn2)cc1)C12CC3CC(CC(C3)C1)C2,5.34% (inactive),
Cc1cc(-c2nnc(SCC(=O)Nc3ccc(S(N)(=O)=O)cc3)n2N)n[nH]1,-13.5% (inactive),
O=C(NCC1CCCO1)c1ccc2ccccc2n1 (stereo not drawn),59.7% (inactive),
CCOc1ccc(S(=O)(=O)NCCC(=O)N2CCCCCCC2)cc1,9.99% (inactive),
Cc1ccc(OCCOc2cccc(/C=N/NC(N)=O)c2)cc1,59.9% (inactive),
Cc1ccccc1-c1cc(C(=O)NCC2CC2)n(CC2CC(c3cccnc3)=NO2)n1 (stereo not drawn),-6.01% (inactive),
COCCNC(=O)CSc1nc2sccc2c(=O)n1-c1ccccc1,-7.07% (inactive),
O=C(CSc1nnc(-c2ccco2)n1Cc1ccccc1)NC(=O)NCc1ccco1,,10.4 µM (active)
Cc1[nH]c2ccccc2c1C(=O)C(C)Sc1nnc(C2CC2)o1 (stereo not drawn),,3.7 µM (active)
O=C(Nc1cccc(F)c1)[C@@H]1CCCN1,-9.54% (inactive),
COc1ccc(C(C)NC(=O)C2CCCC2)cc1 (stereo not drawn),3.5% (inactive),
COc1ccccc1CCCNC(=O)C1CCC(=O)N(CCN2CCOCC2)C1 (stereo not drawn),5.42% (inactive),
